The full data set covers some 8,800 targets. This sample favours those with a hit. About 0.5% of all pairs of compound and target were hits.
How the values were obtained:
Experiment in all cases: log2 fold change, soluble protein after heating vs DMSO (PISA); higher = thermal stabilisation; K562 lysate, 10 uM; active = over 0.2 and 3.5 SD of the protein, either way, in both replicates (recomputed)
lapatinib = compound: CS(=O)(=O)CCNCc1ccc(-c2ccc3ncnc(Nc4ccc(OCc5cccc(F)c5)c(Cl)c4)c3c2)o1 [lapatinib]
How it was run: (§1)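 Quantification was by TMTpro 16plex LC-MS/MS with equalised channel sums, applied to the supernatant after 21,000xg for 90 min. Samples were crude K562 extract at 1 mg/mL protein in PBS pH 7.4 with 1 mM MgCl2, treated with 10 μM compound for 30 min, heated for 3 min across 48°C-58°C, pooled and brought to 0.5% NP-40 at 4°C. Values are log-two fold changes in thermal stability relative to solvent controls, from duplicates.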

pictilisib = compound: CS(=O)(=O)N1CCN(Cc2cc3nc(-c4cccc5[nH]ncc45)nc(N4CCOCC4)c3s2)CC1 [pictilisib]
How it was run: as §1

crizotinib = compound: C[C@@H](Oc1cc(-c2cnn(C3CCNCC3)c2)cnc1N)c1c(Cl)ccc(F)c1Cl [crizotinib]
How it was run: as §1

[1] = compound: C[C@H](C1=CC=C(C=C1)C(=O)NC2=C3C=CNC3=NC=C2)N
How it was run: as §1

duvelisib = compound: C[C@H](Nc1ncnc2nc[nH]c12)c1cc2cccc(Cl)c2c(=O)n1-c1ccccc1 [duvelisib]
How it was run: as §1

gandotinib = compound: Cc1cc(Nc2cc(CN3CCOCC3)c3nc(C)c(Cc4ccc(Cl)cc4F)n3n2)n[nH]1 [gandotinib]
How it was run: as §1

tozasertib = compound: Cc1cc(Nc2cc(N3CCN(C)CC3)nc(Sc3ccc(NC(=O)C4CC4)cc3)n2)n[nH]1 [tozasertib]
How it was run: as §1

doramapimod = compound: Cc1ccc(-n2nc(C(C)(C)C)cc2NC(=O)Nc2ccc(OCCN3CCOCC3)c3ccccc23)cc1 [doramapimod]
How it was run: as §1

bafetinib = compound: Cc1ccc(NC(=O)c2ccc(CN3CC[C@H](N(C)C)C3)c(C(F)(F)F)c2)cc1Nc1nccc(-c2cncnc2)n1 [bafetinib]
How it was run: as §1

[2] = compound: Cc1cccc(CC(=O)N2CCc3c2ccc(-c2cn(C)c4ncnc(N)c24)c3F)n1
How it was run: as §1

Measured: log2 fold change

ABHD16A (UniProt O95870)
inactive: lapatinib 0.032 | pictilisib 0.028 | crizotinib 0.018 | [1] 0.006 | duvelisib -0.078 | gandotinib 0.081 | tozasertib -0.072 | doramapimod 0.013 | bafetinib 0.018 | [2] -0.021

ACAT1 (UniProt P24752)
inactive: lapatinib -0.024 | pictilisib -0.013 | crizotinib 0.029 | [1] -0.018 | duvelisib -0.016 | gandotinib 0.03 | tozasertib -0.009 | doramapimod -0.005 | bafetinib 0.026 | [2] 0.008

ARHGAP21 (UniProt Q5T5U3)
inactive: lapatinib 0.081 | pictilisib -0.116 | crizotinib -0.073 | [1] 0.071 | duvelisib -0.007 | gandotinib 0.102 | tozasertib -0.092 | doramapimod 0.013 | bafetinib -0.133 | [2] 0.053

AK2 (UniProt P54819)
inactive: lapatinib 0.058 | pictilisib -0.005 | crizotinib -0.007 | [1] 0.076 | duvelisib -0.031 | gandotinib 0 | tozasertib 0 | doramapimod 0.061 | bafetinib 0.005 | [2] -0.046

ARHGAP6 (UniProt O43182)
inactive: lapatinib 0.006 | pictilisib 0.012 | crizotinib -0.038 | [1] 0.106 | duvelisib 0.001 | gandotinib -0.097 | tozasertib 0.004 | doramapimod -0.003 | bafetinib -0.055 | [2] -0.022

AK1 (UniProt P00568)
inactive: lapatinib -0.027 | pictilisib -0.011 | crizotinib 0.091 | duvelisib -0.001 | gandotinib -0.118 | tozasertib 0.023 | doramapimod -0.037 | bafetinib 0.06 | [2] -0.189
active: [1] 0.285

AMDHD2 isoform 3 (UniProt Q9Y303)
inactive: lapatinib 0.014 | pictilisib -0.081 | crizotinib 0.025 | [1] 0.006 | duvelisib -0.043 | gandotinib 0.008 | tozasertib -0.013 | doramapimod 0.003 | bafetinib 0.093 | [2] 0.009

ALDH6A1 (UniProt Q02252)
inactive: lapatinib -0.04 | pictilisib -0.028 | crizotinib -0.023 | [1] -0.032 | duvelisib 0.073 | gandotinib -0.033 | tozasertib 0.021 | doramapimod -0.017 | bafetinib 0.122 | [2] -0.001

AFF4 (UniProt Q9UHB7)
inactive: lapatinib 0.003 | pictilisib -0.007 | crizotinib -0.033 | [1] 0.011 | duvelisib 0.059 | gandotinib 0.066 | tozasertib 0 | doramapimod 0 | bafetinib 0.05 | [2] 0.001

ANLN (UniProt Q9NQW6)
inactive: lapatinib -0.007 | pictilisib 0.004 | crizotinib -0.02 | [1] -0.037 | duvelisib -0.02 | gandotinib 0.024 | tozasertib 0.052 | doramapimod 0.01 | bafetinib -0.038 | [2] 0.028

ACLY (UniProt P53396)
UniProt P53396, sequence (P53396 whole entry, looked up): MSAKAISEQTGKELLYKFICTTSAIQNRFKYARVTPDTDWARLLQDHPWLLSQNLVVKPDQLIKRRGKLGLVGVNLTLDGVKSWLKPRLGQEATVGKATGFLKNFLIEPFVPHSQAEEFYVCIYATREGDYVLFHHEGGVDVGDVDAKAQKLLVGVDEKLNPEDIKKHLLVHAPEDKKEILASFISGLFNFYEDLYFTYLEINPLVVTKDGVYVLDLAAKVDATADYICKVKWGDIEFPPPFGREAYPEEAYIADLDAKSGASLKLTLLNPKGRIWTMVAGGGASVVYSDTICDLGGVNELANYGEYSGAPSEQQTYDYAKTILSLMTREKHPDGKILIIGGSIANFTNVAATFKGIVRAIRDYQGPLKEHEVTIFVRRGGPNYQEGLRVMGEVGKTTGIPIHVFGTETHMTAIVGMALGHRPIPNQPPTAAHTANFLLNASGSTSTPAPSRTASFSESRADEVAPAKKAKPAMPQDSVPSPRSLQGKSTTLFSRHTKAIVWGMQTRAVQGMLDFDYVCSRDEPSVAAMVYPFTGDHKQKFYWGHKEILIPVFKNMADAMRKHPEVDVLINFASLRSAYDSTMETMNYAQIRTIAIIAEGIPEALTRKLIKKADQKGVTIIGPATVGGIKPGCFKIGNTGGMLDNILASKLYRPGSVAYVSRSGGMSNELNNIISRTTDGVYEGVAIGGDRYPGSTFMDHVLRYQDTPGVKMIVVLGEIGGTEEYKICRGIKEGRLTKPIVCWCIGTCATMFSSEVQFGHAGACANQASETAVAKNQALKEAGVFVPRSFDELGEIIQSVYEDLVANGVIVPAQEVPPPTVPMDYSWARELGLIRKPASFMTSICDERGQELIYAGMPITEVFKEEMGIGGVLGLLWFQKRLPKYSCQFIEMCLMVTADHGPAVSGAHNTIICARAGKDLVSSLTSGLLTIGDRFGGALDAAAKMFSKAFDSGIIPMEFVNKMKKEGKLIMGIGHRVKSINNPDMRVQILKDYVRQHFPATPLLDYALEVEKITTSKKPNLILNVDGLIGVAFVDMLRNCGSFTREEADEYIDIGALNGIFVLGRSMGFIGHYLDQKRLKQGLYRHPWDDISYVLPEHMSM
inactive: lapatinib -0.011 | pictilisib -0.009 | crizotinib -0.005 | [1] -0.025 | duvelisib 0.012 | gandotinib 0.01 | tozasertib 0.003 | doramapimod 0.015 | bafetinib 0.008 | [2] 0.013

ACIN1 (UniProt E7EQT4)
active: [1] -0.28
inactive: lapatinib -0.001 | pictilisib -0.047 | crizotinib -0.1 | duvelisib -0.021 | gandotinib 0.047 | tozasertib 0 | doramapimod 0.068 | bafetinib -0.063 | [2] 0.032

ALDH1L2 (UniProt Q3SY69)
inactive: lapatinib 0.029 | pictilisib -0.01 | crizotinib -0.032 | [1] -0.066 | duvelisib 0.003 | gandotinib 0.039 | tozasertib 0.032 | doramapimod 0.005 | bafetinib -0.029 | [2] 0.083

ABL2 (UniProt P42684)
inactive: lapatinib -0.053 | pictilisib -0.029 | crizotinib 0.367 | [1] -0.216 | duvelisib 0.079 | gandotinib 0.228 | tozasertib 0.273 | doramapimod -0.04 | bafetinib 0.439 | [2] 0

ACTBL2 (UniProt Q562R1)
active: [2] -0.547
inactive: lapatinib 0.163 | pictilisib 0.102 | crizotinib 0.091 | [1] 0.408 | duvelisib -0.035 | gandotinib -0.166 | tozasertib -0.201 | doramapimod -0.15 | bafetinib 0.37

ALDH1B1 (UniProt P30837)
UniProt P30837, sequence (P30837 whole entry, looked up): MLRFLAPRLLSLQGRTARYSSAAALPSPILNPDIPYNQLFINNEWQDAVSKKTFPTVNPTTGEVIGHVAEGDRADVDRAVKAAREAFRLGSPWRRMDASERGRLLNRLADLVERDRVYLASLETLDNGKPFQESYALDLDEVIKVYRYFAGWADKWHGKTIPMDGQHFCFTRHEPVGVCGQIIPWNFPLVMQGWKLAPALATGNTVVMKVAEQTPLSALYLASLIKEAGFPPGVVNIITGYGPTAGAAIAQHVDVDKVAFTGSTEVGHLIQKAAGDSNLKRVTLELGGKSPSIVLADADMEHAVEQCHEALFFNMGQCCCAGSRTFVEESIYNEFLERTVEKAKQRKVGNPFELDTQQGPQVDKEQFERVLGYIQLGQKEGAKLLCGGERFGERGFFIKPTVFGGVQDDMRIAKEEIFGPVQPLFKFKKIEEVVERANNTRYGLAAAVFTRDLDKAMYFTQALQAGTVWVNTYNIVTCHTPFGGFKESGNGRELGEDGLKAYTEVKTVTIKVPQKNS
inactive: lapatinib -0.012 | pictilisib 0.008 | crizotinib -0.007 | [1] -0.024 | duvelisib 0.058 | gandotinib 0.052 | tozasertib 0.021 | doramapimod -0.017 | bafetinib -0.049 | [2] -0.041

ACAA1 (UniProt P09110)
UniProt P09110, sequence (P09110 whole entry, looked up): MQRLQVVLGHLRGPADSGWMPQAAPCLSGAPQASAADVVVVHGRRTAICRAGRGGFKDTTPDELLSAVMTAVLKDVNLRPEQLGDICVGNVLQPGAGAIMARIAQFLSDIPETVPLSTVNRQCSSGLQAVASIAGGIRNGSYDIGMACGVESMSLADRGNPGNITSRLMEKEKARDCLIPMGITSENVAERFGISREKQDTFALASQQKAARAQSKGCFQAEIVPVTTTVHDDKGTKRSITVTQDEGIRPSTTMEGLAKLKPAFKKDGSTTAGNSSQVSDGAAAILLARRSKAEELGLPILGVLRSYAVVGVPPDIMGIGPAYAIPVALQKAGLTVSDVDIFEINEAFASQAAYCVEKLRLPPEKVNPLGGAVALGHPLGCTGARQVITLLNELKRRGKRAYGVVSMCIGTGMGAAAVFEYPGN
inactive: lapatinib 0.017 | pictilisib -0.005 | crizotinib 0.014 | [1] -0.015 | duvelisib -0.014 | gandotinib 0.056 | tozasertib -0.043 | doramapimod -0.001 | bafetinib 0.045 | [2] -0.011

AKT1 (UniProt P31749)
inactive: lapatinib 0.054 | pictilisib 0.002 | crizotinib -0.049 | [1] -0.034 | duvelisib -0.008 | gandotinib -0.048 | tozasertib 0 | doramapimod 0.031 | bafetinib -0.044 | [2] 0.033

AK4 (UniProt P27144)
UniProt P27144, sequence (P27144 whole entry, looked up): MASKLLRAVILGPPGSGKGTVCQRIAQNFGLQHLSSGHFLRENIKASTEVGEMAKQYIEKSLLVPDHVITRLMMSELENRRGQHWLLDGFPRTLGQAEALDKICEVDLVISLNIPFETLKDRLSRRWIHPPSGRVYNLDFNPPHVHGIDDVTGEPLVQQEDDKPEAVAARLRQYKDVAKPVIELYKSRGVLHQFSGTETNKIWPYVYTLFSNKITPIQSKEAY
inactive: lapatinib -0.003 | pictilisib -0.033 | crizotinib 0.028 | [1] -0.027 | duvelisib 0.014 | gandotinib -0.019 | tozasertib 0.052 | doramapimod 0.03 | bafetinib -0.024 | [2] 0.012

AGPS (UniProt O00116)
inactive: lapatinib -0.017 | pictilisib -0.049 | crizotinib -0.02 | [1] -0.033 | duvelisib -0.011 | gandotinib 0.019 | tozasertib 0.015 | doramapimod 0.025 | bafetinib 0.002 | [2] 0.083

ACADM isoform 2 (UniProt P11310)
inactive: lapatinib -0.007 | pictilisib -0.009 | crizotinib -0.042 | [1] -0.007 | duvelisib -0.007 | gandotinib 0.029 | tozasertib 0.029 | doramapimod -0.03 | bafetinib 0.024 | [2] -0.01

AGGF1 (UniProt Q8N302)
inactive: lapatinib -0.046 | pictilisib -0.133 | crizotinib -0.028 | [1] -0.193 | gandotinib 0.139 | tozasertib 0.04 | doramapimod -0.011 | bafetinib 0.047 | [2] 0.268

ALDH18A1 isoform 2 (UniProt P54886)
UniProt P54886, sequence (P54886 whole entry, looked up): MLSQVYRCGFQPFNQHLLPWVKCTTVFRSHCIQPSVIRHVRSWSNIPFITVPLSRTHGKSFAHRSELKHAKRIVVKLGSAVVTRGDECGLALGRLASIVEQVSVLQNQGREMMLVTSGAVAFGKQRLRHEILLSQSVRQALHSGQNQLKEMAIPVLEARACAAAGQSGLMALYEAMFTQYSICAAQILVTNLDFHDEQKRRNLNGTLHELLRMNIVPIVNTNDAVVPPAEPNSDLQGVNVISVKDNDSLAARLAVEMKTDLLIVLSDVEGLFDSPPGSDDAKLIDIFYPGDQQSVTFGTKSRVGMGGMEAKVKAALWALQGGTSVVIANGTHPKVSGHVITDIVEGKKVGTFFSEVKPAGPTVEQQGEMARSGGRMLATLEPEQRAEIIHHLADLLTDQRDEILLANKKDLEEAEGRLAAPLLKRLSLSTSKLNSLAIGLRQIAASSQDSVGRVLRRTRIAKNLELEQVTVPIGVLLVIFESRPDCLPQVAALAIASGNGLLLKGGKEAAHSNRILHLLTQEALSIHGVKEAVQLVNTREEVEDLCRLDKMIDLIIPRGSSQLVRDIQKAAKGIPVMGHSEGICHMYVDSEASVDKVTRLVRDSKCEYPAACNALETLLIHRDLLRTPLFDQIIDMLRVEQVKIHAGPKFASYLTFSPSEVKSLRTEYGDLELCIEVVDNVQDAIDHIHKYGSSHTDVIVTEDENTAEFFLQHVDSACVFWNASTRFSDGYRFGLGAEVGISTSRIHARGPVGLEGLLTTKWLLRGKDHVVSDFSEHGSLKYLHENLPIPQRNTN
inactive: crizotinib 0.127 | duvelisib 0.088 | doramapimod -0.134

ACIN1 isoform 5 (UniProt Q9UKV3)
UniProt Q9UKV3, sequence (Q9UKV3 whole entry, looked up): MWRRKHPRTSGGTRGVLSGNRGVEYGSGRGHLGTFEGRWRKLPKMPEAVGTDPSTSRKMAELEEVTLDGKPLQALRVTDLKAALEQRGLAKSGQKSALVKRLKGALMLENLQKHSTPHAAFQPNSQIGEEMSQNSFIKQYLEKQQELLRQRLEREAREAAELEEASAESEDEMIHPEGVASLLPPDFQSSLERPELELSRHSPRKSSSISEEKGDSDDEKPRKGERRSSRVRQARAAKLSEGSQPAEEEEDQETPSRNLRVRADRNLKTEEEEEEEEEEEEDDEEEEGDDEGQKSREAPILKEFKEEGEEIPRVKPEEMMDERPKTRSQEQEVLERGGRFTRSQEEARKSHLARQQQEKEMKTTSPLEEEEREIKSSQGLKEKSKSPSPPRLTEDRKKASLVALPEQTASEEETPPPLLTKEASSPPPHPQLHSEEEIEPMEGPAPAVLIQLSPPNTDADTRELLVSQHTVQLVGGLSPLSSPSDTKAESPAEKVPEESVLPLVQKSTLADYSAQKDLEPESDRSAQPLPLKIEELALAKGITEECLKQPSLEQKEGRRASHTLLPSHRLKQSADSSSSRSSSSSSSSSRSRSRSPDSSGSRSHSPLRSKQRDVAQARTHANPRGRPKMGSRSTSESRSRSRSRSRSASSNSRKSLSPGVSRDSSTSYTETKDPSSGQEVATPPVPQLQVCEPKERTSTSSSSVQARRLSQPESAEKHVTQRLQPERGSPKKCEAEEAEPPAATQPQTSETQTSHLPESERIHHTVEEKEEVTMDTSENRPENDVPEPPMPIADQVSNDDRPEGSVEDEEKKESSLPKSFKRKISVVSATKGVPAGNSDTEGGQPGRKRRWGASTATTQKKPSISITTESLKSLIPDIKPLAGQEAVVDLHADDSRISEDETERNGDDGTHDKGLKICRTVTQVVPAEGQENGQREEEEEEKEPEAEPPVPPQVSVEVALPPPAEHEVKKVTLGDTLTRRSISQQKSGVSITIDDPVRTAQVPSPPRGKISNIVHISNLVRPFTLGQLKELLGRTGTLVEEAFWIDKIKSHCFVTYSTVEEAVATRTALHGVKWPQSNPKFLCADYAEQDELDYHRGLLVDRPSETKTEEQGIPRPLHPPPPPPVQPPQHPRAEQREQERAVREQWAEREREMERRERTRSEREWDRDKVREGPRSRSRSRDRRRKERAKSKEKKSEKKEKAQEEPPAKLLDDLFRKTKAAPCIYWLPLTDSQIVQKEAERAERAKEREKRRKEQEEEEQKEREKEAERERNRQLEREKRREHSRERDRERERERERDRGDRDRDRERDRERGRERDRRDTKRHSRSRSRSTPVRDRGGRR
inactive: lapatinib 0.012 | pictilisib -0.024 | crizotinib 0.034 | [1] 0.022 | duvelisib -0.002 | gandotinib -0.003 | tozasertib 0.003 | doramapimod 0.01 | bafetinib -0.013 | [2] 0.002

ARHGEF2 (UniProt V9GYF0)
inactive: lapatinib -0.134 | duvelisib 0.11 | tozasertib 0.041

APOB (UniProt P04114)
inactive: lapatinib 0.054 | pictilisib 0.004 | crizotinib -0.003 | [1] -0.182 | duvelisib 0.104 | gandotinib 0.084 | tozasertib 0.015 | doramapimod 0.024 | bafetinib -0.091 | [2] 0.06

APOBEC3C (UniProt Q9NRW3)
inactive: lapatinib 0.011 | pictilisib 0.033 | crizotinib -0.09 | [1] -0.058 | duvelisib 0.021 | gandotinib 0.066 | tozasertib -0.055 | doramapimod 0.1 | bafetinib -0.023 | [2] 0.153

ALKBH7 (UniProt Q9BT30)
inactive: crizotinib -0.049 | [1] 0.289 | duvelisib 0.091 | gandotinib 0.08 | tozasertib -0.045 | doramapimod -0.062 | [2] 0.187

ANKRD40 (UniProt Q6AI12)
inactive: pictilisib -0.116 | crizotinib -0.022 | [1] -0.018 | duvelisib -0.171 | gandotinib -0.032 | tozasertib 0.249 | doramapimod -0.027 | bafetinib -0.149 | [2] -0.067

ARMCX5 (UniProt Q6P1M9)
UniProt Q6P1M9, sequence (Q6P1M9 whole entry, looked up): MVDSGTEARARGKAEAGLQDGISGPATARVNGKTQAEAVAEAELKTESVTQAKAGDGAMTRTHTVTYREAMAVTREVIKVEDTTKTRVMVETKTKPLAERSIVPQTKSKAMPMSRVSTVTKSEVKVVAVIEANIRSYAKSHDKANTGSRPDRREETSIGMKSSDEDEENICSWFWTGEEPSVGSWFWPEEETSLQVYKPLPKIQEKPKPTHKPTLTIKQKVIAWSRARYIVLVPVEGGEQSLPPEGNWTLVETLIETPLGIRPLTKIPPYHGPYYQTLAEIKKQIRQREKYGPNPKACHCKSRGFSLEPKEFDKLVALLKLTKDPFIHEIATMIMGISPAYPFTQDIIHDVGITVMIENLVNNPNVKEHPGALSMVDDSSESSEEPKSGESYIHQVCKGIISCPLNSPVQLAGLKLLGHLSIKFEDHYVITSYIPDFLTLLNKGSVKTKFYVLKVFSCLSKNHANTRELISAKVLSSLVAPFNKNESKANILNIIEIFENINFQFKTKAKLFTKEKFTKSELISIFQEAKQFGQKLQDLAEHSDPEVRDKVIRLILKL
inactive: lapatinib -0.033 | pictilisib 0.04 | [1] -0.001 | duvelisib -0.114 | gandotinib 0.001 | tozasertib 0.032 | bafetinib -0.104 | [2] 0.078

ADAM17 (UniProt P78536)
inactive: pictilisib 0.032 | crizotinib 0.051 | [1] 0.008 | duvelisib 0.024 | gandotinib 0.054 | tozasertib -0.015 | doramapimod -0.06 | bafetinib 0.019 | [2] 0.099

ANXA2 (UniProt H0YL33)
inactive: lapatinib 0.026 | pictilisib -0.028 | crizotinib -0.048 | [1] 0.284 | duvelisib 0.044 | gandotinib -0.163 | doramapimod 0.017 | bafetinib 0.031 | [2] -0.054

ACAT1, A0A5F9ZHJ0
inactive: [1] -0.151 | gandotinib -0.075 | [2] 0.208

ALKBH1 (UniProt Q13686)
inactive: [1] -0.016 | duvelisib 0.014 | gandotinib 0 | tozasertib 0.09 | [2] 0.048
